Results from PubChem BioAssay (NCATS).
Results filed as inconclusive are left out. Where a call stands in place of a potency, no number is given. Where a structure was tested more than once in an assay, its records may differ in their call. Activity calls are given as the source filed them. The call rests on the fitted dose curve; in most records, active means well fitted inhibition curve with a large enough effect; inconclusive means small, poorly fitted or top-dose-only effect; inactive means no such curve, though single readings can be large or run the other way.

target: M-phase phosphoprotein 8 (Homo sapiens) (UniProt Q99549); assay: qHTS Validation Assay for Inhibitors for MPP8 Chromodomain Interactions with Methylated Histone Tails (AID 488949); conditions: AlphaScreen MPP8 binding to H3K9me3 peptide; series mostly up to 57.1 µM; further: nearly all actives have a fitted effect of over 55% in size
Sequence (Q99549 whole entry, looked up): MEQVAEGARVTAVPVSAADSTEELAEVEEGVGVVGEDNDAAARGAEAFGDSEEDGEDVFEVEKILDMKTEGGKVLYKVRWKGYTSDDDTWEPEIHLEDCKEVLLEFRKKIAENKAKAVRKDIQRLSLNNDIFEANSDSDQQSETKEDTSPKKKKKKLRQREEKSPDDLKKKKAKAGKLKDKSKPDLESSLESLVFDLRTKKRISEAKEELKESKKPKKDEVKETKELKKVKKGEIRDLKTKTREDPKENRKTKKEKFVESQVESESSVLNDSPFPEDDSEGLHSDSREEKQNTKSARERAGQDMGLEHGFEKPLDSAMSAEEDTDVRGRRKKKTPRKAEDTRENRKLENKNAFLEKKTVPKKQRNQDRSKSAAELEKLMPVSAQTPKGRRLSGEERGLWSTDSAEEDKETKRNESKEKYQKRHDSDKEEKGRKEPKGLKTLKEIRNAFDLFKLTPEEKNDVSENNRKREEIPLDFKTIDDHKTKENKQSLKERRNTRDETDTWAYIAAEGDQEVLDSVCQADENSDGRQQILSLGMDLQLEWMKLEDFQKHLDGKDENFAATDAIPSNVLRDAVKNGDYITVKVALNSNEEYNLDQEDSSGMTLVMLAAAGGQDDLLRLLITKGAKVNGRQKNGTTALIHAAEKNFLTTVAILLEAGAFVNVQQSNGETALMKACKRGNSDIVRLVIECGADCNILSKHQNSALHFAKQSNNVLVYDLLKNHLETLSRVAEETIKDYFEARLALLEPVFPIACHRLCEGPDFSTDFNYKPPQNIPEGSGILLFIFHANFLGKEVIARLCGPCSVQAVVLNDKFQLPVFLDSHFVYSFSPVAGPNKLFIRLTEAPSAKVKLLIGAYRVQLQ
From the text: As our understanding of epigenetics expands, it is becoming clear that players in this field are potential targets for drug development. This area of epigenetic therapy has established applications for the treatment of cancer and neurological diseases. We have been involved in this field for a number of years and have performed high-throughput screens to identify the first small molecule inhibitors of protein methyltransferases. These methyltransferases target multiple substrates, and thus regulate many arms of an epigenetic pathway. The methylation of different substrates often generates docking sites for effector proteins that harbor binding domains (chromo, tudor, PHD, MBT and ANK repeats). It has been proposed that the binding sites generated for different proteins by these post-translational modifcations mediate downstream effects on chromatin. Consistent with this theory, di- and tri-methylation of histone H3K9 facilitates the binding of heterochromatin protein HP1. The HP1 protein harbors a chromodomain that is responsible for the methyl-dependent interaction between HP1 and lysine 9 of histone H3. HP1 was first described in flies as a heterochromatin associated protein that can regulate gene silencing. It harbors a chromodomain that binds H3K9me3. In addition, it harbors a chromoshadow domain that interacts with a large number of proteins that are involved in heterochromatin formation and gene repression. There are three highly related HP1 isoforms. All three variants are associated with pericentric heterochromatin and it is not clear whether they have specific or redundant functions. MPP8 is also involved in the repression of gene in euchromatic regions (unpublished data) and like HP1 its chromodomain binds H3K9me3. MPP8 harbors an ankyrin repeat region that is likely involved in binding and recruiting interacting proteins with transcriptional repressive function, much like the chromoshadow domain of HP1 does. We hypothesize that by inhibiting specific protein-protein interactions we will be able to develop compounds that block a single arm of an epigenetic pathway. The specificity attained by blocking a single protein-protein interaction will be far greater than that attained by blocking the enzyme that regulates one of many interactions. Low-affinity protein-protein interactions (Kd in the single- to double-digit micromolar range) such as those discussed here have been very difficult to assay by traditional techniques such as fluorescence polarization or fluorescence resonance energy transfer. We have developed a sensitive chemiluminescence-based assay (Quinn, et al. 2009), which serves as the starting point for this project. The following is a validation assay to identify lead compounds that can block methyl-dependent protein-protein interactions (specifically MPP8), which can be used as probes to analyze these methyl-driven interactions and perhaps even developed into targeted epigenetic therapies. Assay Provider: Mark T. Bedford, MD Anderson Screening Center PI: Austin, C.P. Screening Center: NIH Chemical Genomics Center [NCGC]
To each well, 2 uL of MPP8 protein (final 50 nM) and 1 uL biotinylated histone peptide trimethylated at Lys9 [b-H3(1-18)K9me3] (final 50 nM) was added in 1x PBS buffer, pH 7.4, containing 0.01% Tween-20 using a nanoliter dispenser. Formation of a protein-peptide complex proceeded at room temperature for 30 min. A Kalypsys pin-tool was employed to transfer 23 nL of library compound solution in DMSO to each well. Aurintricarboxylic acid (ATA) was used as an intraplate control with a 12-point titration in duplicate. Following a 30 min incubation of the protein-peptide complex with compounds at room temperature, a mixture of 40 ug/mL each streptavidin-coated donor and nickel chelate acceptor AlphaScreen beads (final 10 ug/mL) was added in a 1 uL dispense for a final volume of 4 uL. Plates were incubated protected from the light for 30 min at room temperature. […]
Potency means the concentration at half of the fitted maximal effect.

SMILES	Potency
N=C(N)c1ccc(OCCCCCOc2ccc(C(=N)N)cc2)cc1 (tested in a mixture with another compound)	inactive
O=C(O)[C@H]1NCCC[C@H]1C(=O)O	inactive
NC(=O)c1ccccc1	inactive
CCCn1c(=O)c2[nH]c(-c3ccc(S(=O)(=O)O)cc3)nc2n(CCC)c1=O	inactive
N[C@@H](Cc1ccc(O)c(I)c1)C(=O)O	inactive
CC(C)[C@@H]1CC[C@@H](C)C[C@@H]1P(=O)(c1ccccc1)c1ccccc1	inactive
Cc1ccccc1/C=C/C1=NCCN1	inactive
COc1ccccc1N1CCN(CCCCNC(=O)c2ccc3ccccc3c2)CC1	inactive
O=C(O)CCC/C=C\C[C@@H]1[C@@H](/C=C/[C@H](O)C2Cc3ccccc3C2)[C@@H](F)C[C@@H]1O	inactive
O=C(O)/C=C/c1ccc(O)c(O)c1	inactive
CCN(CC)CCOC(=O)c1cc(Cl)c(N)cc1OC	inactive
O=C1C2C=CC=CC2=NC(=S)N1CCN1CCC(=C(c2ccc(F)cc2)c2ccc(F)cc2)CC1 (stereo not given)	50.1 µM (active) and inactive
OC[C@H]1O[C@@H](n2cnc3cncnc32)[C@H](O)[C@@H]1O	inactive
NCCCNCCCCNCCCN	inactive
COc1ccc(C(=O)NCc2cccnc2)cc1C(=O)NCc1cccnc1	inactive
CN(C)S(=O)(=O)c1ccc2c(c1)/C(=C/c1cc3c([nH]1)CCCC3)C(=O)N2	17.8 µM (active) and inactive
Nc1ncnc2c1ncn2C1CCCC1	inactive
CCN(c1nc(N)c(C(=O)N=C(N)N)nc1Cl)C(C)C	inactive
CNc1cc(NS(=O)(=O)c2ccc(N)cc2)nc(NC)n1	inactive
Cc1ccc([N+](=O)[O-])cc1S(=O)(=O)N(C)C	inactive

SMILES	Potency
C[C@@H](NCCc1ccc(O)cc1)[C@@H](O)c1ccc(O)cc1	inactive
NC1CCN(O)C1=O (stereo not given)	inactive
NC(N)=N[C@@H](CCC(=O)O)C(=O)O	inactive
Cc1cc2c(cc1Cl)N(C(=O)Nc1ccnc3ccccc13)CC2	inactive
CCCc1c(OCCCOc2ccc(OCC(=O)O)cc2)ccc(C(C)=O)c1O	inactive
CCOC(=O)C12CC1/C(=N/O)c1ccccc1O2 (stereo not given)	inactive
NC1(C(=O)O)CCc2cc(C(=O)O)ccc21 (stereo not given)	inactive
CC[n+]1c(/C=C/C=C2/N(C)c3ccccc3C2(C)C)sc2ccccc21	15 µM (active)
CN(CC[C@@H](Oc1ccc(C(F)(F)F)cc1)c1ccccc1)CC(=O)O	inactive
N=C(N)SCCN	inactive
O[Si](CCCN1CCCCC1)(c1ccc(F)cc1)C1CCCCC1 (stereo not given)	inactive
Nc1ccc(CCNc2ncnc3c2ncn3C2OC(CO)C(O)C2O)cc1 (stereo not given)	inactive
NC(=O)c1cc[n+](CC2=C(C(=O)O)N3C(=O)[C@@H](NC(=O)[C@@H](c4ccccc4)S(=O)(=O)[O-])[C@H]3SC2)cc1	inactive
Nc1nc2c(nc(Br)n2C2OC3COP(=O)(O)O[C@@H]3C2O)c(=O)[nH]1 (stereo not given in full)	inactive
NCCCCN	inactive
NC/C=C\C(=O)O	inactive
N[C@@H](Cc1ccc(F)cc1)C(=O)O	inactive
O=c1cc(-c2ccccc2F)[nH]c2cc3c(cc12)OCO3	inactive
COC(=O)C(C)(N)Cc1ccc(O)cc1 (stereo not given)	inactive
NCCS(=O)O	inactive
